APE1 inh = qHTS Assay for Inhibitors of the Human Apurinic/apyrimidinic Endonuclease 1 (APE1) | recombinant APE1, TAMRA/BHQ-2 abasic DNA cleavage fluorescence | Potency, µM (top dose mostly 65.8 µM), inactives show at the highest dose activity change, negative = inhibition, actives largely listed as inhibitors | 350,000 tested, 0.35% active | AID 2517, 2012;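 also: plate controls were vehicle for no effect and reference inhibitor for full effect; nearly all actives have a fitted effect of over 55% in size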
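Quantitative HTS: incision of a TAMRA/BHQ-2 double-stranded substrate bearing a tetrahydrofuran abasic site by 0.75 nM APE1 raises fluorescence. Substrate 50 nM final, added after 15 min compound preincubation at room temperature; progress as third-minus-first kinetic read difference.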
KAT2A inh = qHTS Assay for Inhibitors of GCN5L2; Histone acetyltransferase KAT2A (Homo sapiens), Q92830; GCN5L2 HAT assay, ThioGlo1 CoA-SH fluorescence; Potency, µM (series often up to 58.9 µM), inactives show top-dose activity change, negative = inhibition, actives largely listed as inhibitors; 390,000 tested, 0.21% active; AID 504327, 2011
Target sequence (Q92830 whole entry, looked up): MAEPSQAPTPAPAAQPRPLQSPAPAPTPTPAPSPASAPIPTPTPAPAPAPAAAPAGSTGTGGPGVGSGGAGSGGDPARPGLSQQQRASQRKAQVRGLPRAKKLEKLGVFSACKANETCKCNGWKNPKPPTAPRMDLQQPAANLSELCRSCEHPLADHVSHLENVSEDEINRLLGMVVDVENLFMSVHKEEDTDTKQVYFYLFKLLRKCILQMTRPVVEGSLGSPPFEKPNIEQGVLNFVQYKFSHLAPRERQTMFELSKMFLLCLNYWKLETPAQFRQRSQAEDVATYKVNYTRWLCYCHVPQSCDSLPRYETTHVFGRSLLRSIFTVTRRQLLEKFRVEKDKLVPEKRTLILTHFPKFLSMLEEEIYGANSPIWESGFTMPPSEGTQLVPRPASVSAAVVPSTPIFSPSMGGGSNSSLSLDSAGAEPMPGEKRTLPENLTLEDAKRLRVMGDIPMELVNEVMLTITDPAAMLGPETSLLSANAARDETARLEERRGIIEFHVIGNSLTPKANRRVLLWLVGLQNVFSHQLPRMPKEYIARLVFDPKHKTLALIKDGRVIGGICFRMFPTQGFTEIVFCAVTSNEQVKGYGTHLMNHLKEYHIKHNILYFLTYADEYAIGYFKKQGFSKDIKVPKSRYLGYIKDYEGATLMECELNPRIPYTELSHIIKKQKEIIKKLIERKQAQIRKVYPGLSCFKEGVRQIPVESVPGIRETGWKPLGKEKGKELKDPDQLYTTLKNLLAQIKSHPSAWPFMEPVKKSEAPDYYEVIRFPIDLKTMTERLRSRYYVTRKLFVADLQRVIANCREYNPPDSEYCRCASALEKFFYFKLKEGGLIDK
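Compounds, pin-transferred from DMSO stocks, meet 20nM GCN5L2 for 15 min before the reaction begins with H3(1-25) peptide (75uM) and acetyl-CoA (70uM). Thiol-reactive ThioGlo1 reports CoA release over 20 min at room temperature.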
L3MBTL1 inh = qHTS Assay for the Inhibitors of L3MBTL1; Potency, µM (highest dose often 57.1 µM), for inactives: at the highest dose activity, negative = inhibition, usual class: inhibitors; 230,000 tested, 0.66% active; Lethal(3)malignant brain tumor-like protein 1 (Homo sapiens), Q9Y468; AlphaScreen L3MBTL1–H3K9me1 peptide binding; also: nearly all actives have a fitted effect of over 60% in size
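Read-out is AlphaScreen signal from streptavidin donor and nickel chelate acceptor beads (10 ug/mL final each) bridging L3MBTL1 (50 nM) and biotinylated K9-monomethylated H3(1-15) peptide (75 nM), after 30 min compound exposure at room temperature.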
BLM helicase inh = qHTS Assay for Inhibitors of Bloom's syndrome helicase (BLM) | recombinant BLM DNA unwinding, fluorescence dequenching | 350,000 tested, 0.2% active | AID 2528, 2010 | Potency, µM (highest dose often 56.1 µM), for inactives: top-dose activity change, negative = inhibition, actives largely listed as inhibitors;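 also: plate controls were vehicle for no effect and no enzyme for full effect; nearly all actives have a fitted effect of over 35% in size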
KDM4E inh = qHTS Assay for Inhibitors of Human Jumonji Domain Containing 2E (JMJD2E) | JMJD2E catalytic domain, FDH-coupled NADH fluorescence (FDH is formaldehyde dehydrogenase) | Potency, µM (doses to about 57.1 µM), for inactives: top-dose activity change, negative = inhibition, hits mostly inhibitors | Lysine-specific demethylase 4E (Homo sapiens), B2RXH2 | 230,000 tested, 1.6% active; active = well fitted inhibition curve with a large enough effect, not every such curve was filed as active; inconclusive = small, poorly fitted or top-dose-only effect, or another doubt; inactive = no such curve, though single readings can be large or run the other way;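 also: 0% = wells with enzyme and -100% = buffer wells without enzyme; nearly all actives have a fitted effect of over 50% in size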
RECQ1 helicase = qHTS Assay for Inhibitors of RecQ-Like Dna Helicase 1 (RECQ1); RECQ1 DNA unwinding, red fluorescence kinetic read; Potency, µM (top dose mostly 57.3 µM), for the others: at the top dose activity, negative = inhibition, actives largely listed as inhibitors; 240,000 tested, 0.54% active; AID 2549, 2010;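 also: plate controls were vehicle for no effect and no enzyme for full effect; nearly all actives have a fitted effect of over 30% in size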
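50 nM RECQ1T1 preincubated 15 min with compound in Tris pH 8.0 buffer with MgCl2, DTT, Tween-20 and 2.5 ug/ml poly(dI-dC); started with 200 nM TAMRA/BHQ-2 forked duplex and 2 mM ATP. Unwinding read as fluorescence (525/598 nm), two reads 2 h apart.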
An asterisk follows results filed as active; i = inactive; ? = inconclusive; nt = no result shown; [ ] = dose if it differs, or a comment. The entries come from a sample that favours hits as a whole. Unless noted, calls follow the shape of the dose curve; as a rule, active = well fitted curve in the direction sought with a large enough effect; inconclusive = small, poorly fitted or top-dose-only effect, or another doubt; inactive = no such curve, though single readings can be large; an effect the other way counts as inactive or inconclusive. Unless noted, % is scaled to controls: 0 for no effect and ±100 for the full control effect; potency is read from the fitted curve at half-maximal effect.

SMILES | APE1 inh | KAT2A inh | L3MBTL1 inh | BLM helicase inh | KDM4E inh | RECQ1 helicase
Cn1c(=NC(=O)c2ccc(S(=O)(=O)N3CCCc4ccccc43)cc2)sc2cc(S(C)(=O)=O)ccc21 | -1% | -6% | 0% | 0% | -2% | -2%
Cc1ccc(C(=O)Oc2ccc(C(=O)COC(=O)C3CC(=O)N(Cc4ccco4)C3)cc2)cc1 (centres undefined) | 32µM* | -18% | ? | -28% | 7% | -29%
CCOC(=O)C[N+](C)(C)CCOC1CC2CCC1(C)C2(C)C (centres undefined) | 4% | -5% | 2% | 3% | 18µM* | 28%
CC(=O)OC[C@H]1O[C@@H](CCO/N=C2/[C@H]3O[C@@H]3[C@@H](O)[C@H]3[C@H]2CCn2c(=O)n(-c4ccccc4)c(=O)n23)C=C[C@@H]1OC(C)=O | 37%[12.4 µM] | nt | nt | -12%[12.4 µM] | nt | -12%[11.5 µM]
O=C(COc1ccc2c(c1)oc(=O)c1ccccc12)NCCN1CCOCC1 | -9% | -5% | nt | 2% | nt | nt
CCCCCCCCCCCCCCCC(=O)OCC(O)C1OC(=O)C(O)=C1O (centres undefined) | nt | 8.9µM* | nt | ? | nt | ?
Cc1ccccc1NC(=O)C1CCCN1S(=O)(=O)c1ccccc1C(F)(F)F (centres undefined) | 21% | -3% | 6% | nt | nt | nt
CCCCN(C(=O)CCNC(=O)NC12CC3CC(CC(C3)C1)C2)c1c(N)n(CCC)c(=O)[nH]c1=O | 57% | -8% | 2% | nt | nt | nt
COc1ccc(C(=O)N/N=C(\C)c2ccc3c(c2)C2C=CCC2C(c2ccccc2)N3)cc1 (centres undefined) | 8% | 3% | -14% | -9% | 20µM* | -4%
COc1ccc(OC)c(C2=Nn3c(nnc3-c3ccc(OC)c(OC)c3)SC2)c1 | -9% | nt | nt | -15% | nt | -3%
O=C(N/N=C/c1ccc(O)c(O)c1)c1cccc(S(=O)(=O)N2CCCCC2)c1 | 16% | -1% | -3% | -9% | 16µM* | i
COc1cc2c(cc1OC)-c1cc3nc4ccccc4nc3n1C(C)(C)C2 | ? | ? | nt | -10% | 4.5µM* | i
O=S(=O)(c1cccc(-c2n[nH]c(=S)n2-c2ccccc2)c1)N1CCCC1 | -8% | nt | nt | nt | nt | nt
O=C(CN1C(=O)c2ccccc2Sc2ncccc21)Nc1cccc(C(F)(F)F)c1 | nt | -2% | nt | -7% | nt | nt
O=C(Nc1ccc(S(=O)(=O)Nc2nccs2)cc1)c1cccc(F)c1 | 13% | -5% | nt | -2% | nt | nt
CCOc1cccc(NC(=O)/C(C#N)=C/c2cccnc2)c1 | -5% | -28% | nt | -7% | -7% | i
CC1(C)CC(=O)C(C=Nc2ccc(C(=O)c3ccccc3)cc2N=CC2=C(O)CC(C)(C)CC2=O)=C(O)C1 | 17% | -12% | ? | -15% | 20µM* | -4%
O=C(NCCc1nccs1)C1CCC(=O)N(Cc2cccc(C(F)(F)F)c2)C1 (centres undefined) | 6% | -2% | nt | -2% | nt | nt
O=C(COc1ccc(-c2ccccc2)cc1)NNC(=O)Nc1ccccc1 | 1% | -12% | -4% | nt | nt | nt
O=C(OC1CCCCC1)c1ccc2c(c1)C1C=CCC1C(C(=O)O)N2 (centres undefined) | ? | 20µM* | 3.2µM* | 16µM* | -21% | 7.9µM*
CN(C)c1ccc(C(=S)NCc2ccco2)cc1 | -6% | -20% | ? | -13% | -13% | -2%
Cc1ccc(OCC(=O)N/N=C\c2ccc(-c3cccc(C(=O)O)c3)o2)c(C)c1 | 15% | -3% | 5.6µM* | -6% | 4% | -2%
Oc1c(Br)cc(Br)c(/C=N/n2c(-c3ccccc3)n[nH]c2=S)c1Br | -10% | 28µM* | -20% | -13% | nt | nt
CCOC(=O)c1oc2nc(C(C)C)c3c(c2c1N)CC(C)(C)OC3 | -3% | -19% | -5% | -9% | ? | -2%
O=S(=O)(c1ccc(Cl)cc1)N1CCN(Cc2ccc(O)c3ncccc23)CC1 | 17% | -1% | ? | -5% | 25µM* | 22%
SMILES | APE1 inh | KAT2A inh | L3MBTL1 inh | BLM helicase inh | KDM4E inh | RECQ1 helicase
COC(=O)c1ccc([C@H]2Nc3ccc(S(=O)(=O)Nc4ccc(F)cc4)cc3[C@H]3C=CC[C@H]32)cc1 | nt | -6% | nt | -21% | nt | nt
COCc1cc(C)nc(OCC(=O)N/N=C/c2ccc(O)cc2O)c1C#N | 1% | -5% | nt | -6% | 25µM* | -4%
O=C(N/N=C/c1ccc([N+](=O)[O-])o1)c1cc2c(ccc3ccccc32)o1 | 18% | -15% | 6.3µM* | 7.9µM* | ? | -2%
c1ccc(-c2nnc(-c3ccccn3)s2)nc1 | 2% | -5% | nt | 1% | 2.8µM* | i
Nc1nc(=S)n(-c2ccccc2)[nH]1 | 4% | ? | nt | -7% | ? | -3%
CC1(OC(=O)CCc2ccccc2)C(=O)C=C2C=C(c3ccc(C#N)cc3)N(C3CCCC3)C=C2C1=O (centres undefined) | ? | 29% | nt | -7%[12.4 µM] | 20µM* | 7%[11.5 µM]
Cc1ccc2[nH]c(=S)cc(C)c2c1 | -4% | -3% | -9% | 0% | 7.1µM* | -3%
CC(C)c1ccccc1S(=O)(=O)c1cc(N)c2ncccc2c1[N+](=O)[O-] | -6% | nt | nt | 3% | -23% | i
Cc1ccc2c(c1)C1CC(C)(O2)N(c2cccc(C(=O)NCc3ccccn3)c2)C(=O)N1 (centres undefined) | 0% | 0% | nt | 3% | nt | nt
CCN(Cc1ccccc1)S(=O)(=O)c1ccc(C(=O)Nc2nnc(C3CC3)o2)cc1 | 10% | -11% | -14% | -11% | 14µM* | -12%
COc1cc(O)c(C(C)=O)c(CC(=O)O)c1 | 8.9µM* | -11% | nt | 3% | 25µM* | ?
N#CC(C#N)=C1C=C2C=C(N3CCCCC3)CCC2CC1 (centres undefined) | 9% | -3% | -9% | -21% | -29% | 28µM*
O=c1c2cc(F)ccc2sn1-c1ccc(F)cc1 | 17% | 1.8µM* | -3% | nt | nt | nt
O=C(/C=C/c1ccc(F)cc1)c1cc(Br)ccc1O | -1% | -6% | 51% | 0% | 7% | -2%
Oc1ccc(COCc2ccc(F)cc2)c2cccnc12 | 7% | -5% | ? | nt | nt | nt
